Among all 290,000 compounds or so, about 140 (0.048%) were called active.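 Rule for the calls: active = activation above 40% with more than 50 cells counted in the well; inconclusive = wells holding fewer than 50 cells, flagged as toxic or sparse; inactive = the rest.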 The sample as a whole holds a higher share of actives than the screen did.
Columns and labels:
[1] = selective activators of receptor GPR55 – imaging, U2OS cells, beta-arrestin-GFP redistribution, primary screen (AID 1961); conditions: measured here: cytotoxicity, cells analyzed, at 10 µM;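 note: U2OS osteosarcoma cells stably expressing GPR55 and beta-arrestin-GFP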;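 for activation: plate controls were DMSO negative control for no effect and LPI positive control for full effect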
[2] = biological target: G-protein coupled receptor 55 (Homo sapiens) (UniProt Q9Y2T6); assay: as above; conditions: at 10 µM, stronger effect = higher value
G-protein coupled receptor 55 (Homo sapiens), sequence (Q9Y2T6 whole entry, looked up): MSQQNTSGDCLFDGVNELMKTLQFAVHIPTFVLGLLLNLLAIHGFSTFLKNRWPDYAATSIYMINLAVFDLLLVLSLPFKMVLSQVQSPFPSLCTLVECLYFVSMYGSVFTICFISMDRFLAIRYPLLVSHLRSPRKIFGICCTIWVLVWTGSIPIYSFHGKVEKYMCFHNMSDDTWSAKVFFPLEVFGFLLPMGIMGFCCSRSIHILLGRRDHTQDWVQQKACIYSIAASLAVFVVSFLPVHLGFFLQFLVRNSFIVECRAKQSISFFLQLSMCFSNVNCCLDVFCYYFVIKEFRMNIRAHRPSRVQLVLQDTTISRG

SMILES | cell count [1] | activation [2]
CCOC(=O)CS(=O)(=O)c1nc(-c2ccc(F)cc2)cc(C(F)(F)F)n1 | 353 cells | 16.3% (inactive)
CCn1nc(C)c(CN2CCC(C(=O)Nc3cccc(-c4cccc(Cl)c4)c3)CC2)c1C | 372 cells | 0% (inactive)
CCN(CC)S(=O)(=O)c1ccc(N2CCOCC2)c(NCC(=O)Nc2ccc(F)cc2)c1 | 259 cells | -0.1% (inactive)
O=C(O)c1ccc(NC(=O)c2ccc3c(c2)C(=O)N(c2ccccc2)C3=O)cc1 | 374 cells | -0.1% (inactive)
CCOc1cccc(-c2nnc3n2N=C(c2cc(OC)ccc2OC)CS3)c1 | 276 cells | 100% (active)
O=[N+]([O-])c1ccc(N/N=C/c2sc(N3CCOCC3)nc2-c2ccccc2)c(S(=O)(=O)Nc2ccc(Cl)cc2)c1 | 392 cells | 18% (inactive)
O=C(O)c1cccc(CSc2nnc(-c3ccc(Cl)cc3)o2)c1 | 424 cells | 0.2% (inactive)
COc1cc(/C=C(\NC(=O)c2ccccc2)C(=O)NCC(=O)O)c([N+](=O)[O-])cc1OC | 349 cells | -0.1% (inactive)
COc1ccc(Nc2nc(Cl)c(C=O)s2)cc1 | 273 cells | 0.2% (inactive)
COc1cc(/C=C/C(=O)Oc2coc(CSc3ncccn3)cc2=O)cc(OC)c1OC | 281 cells | -0.2% (inactive)
Cc1cc(C(F)(F)F)nc(SCCN2CCCCC2)c1C#N | 404 cells | -0.2% (inactive)
CC(=O)NC1(C(F)(F)F)C(=O)N(Cc2ccccc2)C2=C1C(=O)CC(C)(C)C2 (stereo not given) | 419 cells | 0.2% (inactive)
CCCCCCCCCCOC(=O)Cn1c(COc2ccccc2C)[n+](C)c2ccccc21 | 386 cells | 17.1% (inactive)
Cc1nc2ccc(NC(=O)CCC3CCCC3)cc2s1 | 329 cells | -0.1% (inactive)
CCOc1ccc(NC(=O)C2CC(=O)N(c3cc(C)cc(C)c3)C2)cc1 (stereo not given) | 314 cells | -0.1% (inactive)
Cc1ccc(/C=N/Nc2ccc3c(C(F)(F)F)cc(C(F)(F)F)nc3n2)cc1 | 447 cells | -0.2% (inactive)
CCCCCCCCCCOC(=O)Cn1c(COc2cccc(C)c2)[n+](C)c2ccccc21 | 401 cells | 31.3% (inactive)
Cc1nc(Cl)sc1C(=O)Nc1cc(F)cc(F)c1 | 356 cells | -0.2% (inactive)
COc1ccc(N2CCN(C(=O)c3cc(=O)c4ccc(C)cc4o3)CC2)cc1 | 331 cells | -0.2% (inactive)
O=C(CSc1nnc(-c2ccc(F)cc2)o1)NC1CCCC1 | 360 cells | -0.1% (inactive)
COc1cccc(C(=O)Nc2cnn(C(C)C)c2)c1 | 253 cells | -0.2% (inactive)
CCOC(=O)N1CCN(c2c(NCCCOC(C)C)c(=O)c2=O)CC1 | 327 cells | -0.1% (inactive)
COc1ccc(CN2C(=O)c3ccccc3C2=O)cc1 | 379 cells | 0.6% (inactive)
CCOC(=O)c1[nH]c2ccc(C(=O)OC)cc2c1C(=O)OCC | 400 cells | -0.3% (inactive)
CN(C)c1ccc(/C=N/NC(=O)C2CC2c2ccccc2)cc1 (stereo not given) | 339 cells | -0.2% (inactive)
COc1cc2c3nnc(-c4ccccc4)c-3cn(Cc3ccc(F)cc3)c2cc1OC | 393 cells | 1.3% (inactive)
Cc1ccc(C(=O)NC(=S)/C=C2\N(C)c3ccccc3C2(C)C)cc1 | 272 cells | 0.2% (inactive)

SMILES | cell count [1] | activation [2]
COc1ccc(NC(=O)Cn2c(CCC(=O)O)ccc2-c2ccccc2)cc1 | 413 cells | 0.2% (inactive)
CCOc1ccc(/C=N/NC(=O)C(C)N(c2ccc(OC)cc2)S(C)(=O)=O)cc1OCC (stereo not given) | 265 cells | 0.6% (inactive)
O=C(CNC(=O)c1ccc(N2C(=O)c3ccccc3C2=O)cc1)OCC(=O)c1cccc2ccccc12 | 341 cells | 0% (inactive)
CCOc1ncccc1C(=O)Nc1ccc(-c2ccc3nnc(C)n3n2)cc1 | 265 cells | -0.2% (inactive)
COc1ccc(S(=O)(=O)NCCSC(C)(C)C)cc1Cl | 346 cells | -0.1% (inactive)
CCOC(=O)CSc1nc2c([nH]c3ccccc32)c(=O)n1C | 345 cells | -0.1% (inactive)
COc1ccc(-c2cc(C(F)(F)F)nc(SCC(=O)Nc3ccc4c(c3)OCO4)n2)cc1 | 399 cells | -0.2% (inactive)
c1ccc(-c2cnn3nnnc3n2)cc1 | 327 cells | 0.2% (inactive)
Cc1oc2c(C)c(O)ccc2c(=O)c1N1C(=O)c2ccccc2C1=O | 286 cells | 0.2% (inactive)
CCC1Sc2ccc(S(=O)(=O)CCC(=O)Nc3cc(C)ccn3)cc2NC1=O (stereo not given) | 341 cells | -0.1% (inactive)
CNc1nc(-c2ccc(Cl)cc2)cs1 | 302 cells | -1% (inactive)
COc1cccc(-c2nnc3n2N=C(c2cc(OC)ccc2OC)CS3)c1 | 449 cells | -0.1% (inactive)
CCC(=O)Nc1ccc(OC)cc1OC | 375 cells | -0.2% (inactive)
CCOc1ccccc1C(=O)Oc1ccc2ccc(=O)oc2c1 | 397 cells | 0.9% (inactive)
CNC(=O)CSc1nnc(-c2cccs2)o1 | 345 cells | 0.3% (inactive)
Cc1nnnn1/C(=C\c1ccccc1)C(=O)OCC(=O)N1CC2(C)CC1CC(C)(C)C2 (stereo not given) | 330 cells | 74.3% (active)
COc1ccc(CN2CCNC(=O)C2CC(=O)NC2CCC2)c(OC)c1 (stereo not given) | 341 cells | -0.1% (inactive)
O=C(C1CCCN(S(=O)(=O)c2cccc3nsnc23)C1)N1CCCCCC1 (stereo not given) | 250 cells | 0.1% (inactive)
COc1cccc(CNC(=O)c2cccc(S(=O)(=O)N3CCN(C)CC3)c2)c1 | 306 cells | 0% (inactive)
CCOC(=O)N1CCN(C(=O)c2ccc3c(c2)N(Cc2cccc(Cl)c2)C(=O)c2ccccc2S3=O)CC1 (stereo not given) | 331 cells | 21.2% (inactive)
Cc1nnnn1/C(=C\c1ccccc1)C(=O)OCC(=O)N(C)C1CCS(=O)(=O)C1 (stereo not given) | 254 cells | -0.4% (inactive)
CCCc1cc(=O)n2[nH]c(C)c(-c3ccc(OC)cc3)c2n1 | 417 cells | -0.1% (inactive)
Cc1cc(=O)[nH]c(SCC(=O)N2CCCCCC2)n1 | 340 cells | 0% (inactive)
Cc1ccc(CNC(=O)CCS(=O)(=O)c2ccc3c(c2)NC(=O)CO3)cc1 | 376 cells | -0.2% (inactive)
O=C(NCc1ccccc1F)C1CCCN(C(=O)NC2CCCCC2)C1 (stereo not given) | 299 cells | -0.1% (inactive)
Cc1ccccc1NC(=O)NC1CCCCC1C (stereo not given) | 353 cells | 0.4% (inactive)
O=c1cnnc(SCc2ccc([N+](=O)[O-])cc2)[nH]1 | 243 cells | 0.2% (inactive)

SMILES | cell count [1] | activation [2]
Cc1c(C2N3CC4(C)CN2CC(C)(C3)C4=O)c2ccccc2n1C (stereo not given) | 309 cells | 0.1% (inactive)
O=C1c2ccccc2C(=O)N1Cc1cccnc1 | 406 cells | -0.2% (inactive)
COc1ccc(C2CC(c3ccc(F)cc3)=NN2c2ccccc2)cc1OC (stereo not given) | 391 cells | -0.1% (inactive)
O=C(Cc1ccccc1)Nc1ccc(NC(=O)c2ccco2)cc1 | 367 cells | 0.2% (inactive)
CCCCN(CCCC)CC(O)COc1ccccc1Br (stereo not given) | 385 cells | -0.2% (inactive)
COc1cccc(C2/C(=C(\O)c3ccc4c(c3)OCCO4)C(=O)C(=O)N2CC2CCCO2)c1 (stereo not given) | 382 cells | 0.2% (inactive)
CCN1CCCC1CNCc1cc(OC)c(OC)c(OC)c1 (stereo not given) | 313 cells | -0.1% (inactive)
CCOC(=O)C(CC)(CCC(=O)OC)c1csc(Nc2ccccc2O)n1 (stereo not given) | 367 cells | -0.1% (inactive)
COCCNC(=O)C(c1ccc(F)cc1)N(C(=O)CCC(=O)Nc1ccccn1)c1cccc(C)c1 (stereo not given) | 316 cells | -0.2% (inactive)
CCc1nnc2n1N=C(c1ccc(Cl)cc1Cl)CS2 | 325 cells | -0.1% (inactive)
CCOc1ccc2nc(SCC(=O)N3c4ccccc4Sc4ccccc43)c(C#N)cc2c1 | 304 cells | 112% (active)
O=C(N/N=C/c1ccccc1F)c1cccc(NC(=O)c2ccccc2Cl)c1 | 329 cells | -0.2% (inactive)
CCCN1C(=O)/C(=C2/C=Cc3ccccc3N2CC)SC1=S | 237 cells | -0.4% (inactive)
CC(=O)Nc1nc(SCC(=O)Nc2nnc(C)s2)[nH]c(=O)c1NC(=O)c1cccs1 | 243 cells | 0.7% (inactive)
O=C(CC1CCCCC1)Nc1ccccc1-c1ccccc1 | 361 cells | -0.4% (inactive)
O=[N+]([O-])c1ccc(N/N=C/c2sc(N3CCOCC3)nc2-c2ccccc2)c(S(=O)(=O)Nc2ccccc2Cl)c1 | 413 cells | 22.5% (inactive)
N#Cc1ccccc1NC(=O)CC1CCCCC1 | 377 cells | -0.1% (inactive)
O=C(O)C1CCCN1C(=O)c1cncc(Br)c1 (stereo not given) | 262 cells | -0.2% (inactive)
Cc1cccc2cc3c(N)c(C(=O)N4CCCc5ccccc54)sc3nc12 | 244 cells | 0.1% (inactive)
CC(C)(C)NC(=O)COC(=O)c1cc(Br)ccc1Cl | 284 cells | -0.3% (inactive)
O=C(O)c1cccc(CSc2ncn[nH]2)c1 | 346 cells | 0.4% (inactive)
CC(=O)c1c(C)[nH]c(C(=O)NCCc2c[nH]c3ccccc23)c1C | 348 cells | -0.1% (inactive)
COc1cccc(-n2c(SCC(=O)Nc3cc(C)on3)nc3ccccc3c2=O)c1 | 336 cells | 0.5% (inactive)
Cc1ccc(SC[C@H](Cc2ccccc2)N2CCN(CCc3ccccc3)CCC2=O)cc1 | 347 cells | -0.1% (inactive)
CCCCSc1nnc2n(CCc3ccccc3)c(=O)c3c4c(sc3n12)COC(C)(C)C4 | 332 cells | 58% (active)
O=C(Nc1ccc2c(c1)C(=O)OC2)c1ccc(F)cc1F | 353 cells | -0.2% (inactive)

From PubChem BioAssay AID1961 (Sanford-Burnham Center for Chemical Genomics, 2009)
